Measurements as given in PubChem BioAssay AID463173 (ICCB-Longwood Screening Facility, Harvard Medical School, 2010).
Among all 52,000 compounds or so, about 4,300 (8.3%) were called active. For the sample, actives were picked, then their nearest neighbours and some compounds at random. A number with no mark means an inactive call. No stated cut-off is given here; in the data, active means survival mostly below about 52% (no sharp cut-off); inactive means mostly above about 56%.

System: DeltatarO mutant
Test: S. aureus survival, RN4220 and DeltatarO strains – OD600, teichoic acid synthesis inhibitors, primary screen (AID 463173)
Settings: S. aureus RN4220 wild type/DeltatarO growth, OD600, 18 h, hits give low values, screened at 18.75 µg/mL (by protocol)

Compound	survival
CCOc1ccc2nc(NC(=O)c3nc(SC(C)C)ncc3Cl)sc2c1	41% (active)
CCOc1ccc(NCc2cccn2-c2nnc(N3CCC(C(=O)NC(C)c4ccccc4)CC3)s2)cc1 (configuration not stated)	74%
O=C(NCc1ccc(Cl)cc1)NCc1noc2ccccc12	41%
O=C(CN1C(=O)COc2ccc(S(=O)(=O)NC3CCCC3)cc21)NCc1ccccc1Cl	80%
O=c1c2sc3ccccc3c2n(Cc2cccc(C(F)(F)F)c2)c(=O)n1-c1ccccc1	73%
COc1ccc(/C=C/C(=O)Nc2ccc3nc(N4CCC(C)CC4)cc(C)c3c2)cc1	51% (active)
Cc1cc(C)c2c(=O)cc(C(=O)Nc3ccc(S(=O)(=O)N(C)Cc4ccccc4)cc3)oc2c1	61%
Cc1ccc(N2CCN(c3cc(C)nc4c(-c5ccc(Cl)cc5)c(C)nn34)CC2C)cc1 (configuration not stated)	55%
Cc1ccccc1OCc1cc(=O)n2c(-c3ccccc3)csc2n1	69%
COc1ccc(-c2nc(SCC(=O)Nc3ccccc3)c(-c3ccc(F)cc3)[nH]2)cc1OC	49%
CCn1cc(C(=O)NCCc2ccccc2)c(=O)c2cc(S(=O)(=O)N3CCc4ccccc4C3)ccc21	67%
COc1ccc(OC)c(NC(=O)C2CCN(S(=O)(=O)c3ccc4c(c3)CCCC(=O)N4)CC2)c1	88%
CCC(Sc1nc2cc(OC)c(OC)cc2c2nc(-c3ccccc3)nn12)C(=O)Nc1cccc(C)c1 (configuration not stated)	80%
COC(=O)CC1Oc2ccc(C)cc2-n2cc(-c3ccc(C)cc3)nc21 (configuration not stated)	37% (active)
COc1cccc(N2C(=O)C(CC(=O)Nc3cccc(F)c3)N(C(C)C)C2=O)c1 (configuration not stated)	94%
N#CC1=C(N)N(c2ccc(Cl)cc2)C2=C(C(=O)CCC2)C1c1cc(CN2CCOCC2)cs1 (configuration not stated)	59%
COc1ccccc1-c1noc(-c2ccc(N3CCN(c4ccccc4)CC3)c([N+](=O)[O-])c2)n1	44% (active)
CCOc1ccccc1NC(=O)CSc1ncc2c(n1)-c1ccccc1N(CC)S2(=O)=O	92%
COC(=O)c1c(-c2cccs2)csc1NC(=O)c1ccc(C(C)C)cc1	73%
Cc1cc(C)cc(OCC(=O)Nc2cccc(-c3nc4ccccc4[nH]3)c2)c1	31% (active)
Cn1cnc(S(=O)(=O)N2CCC(C(=O)Nc3ccc(F)cc3F)CC2)c1	91%

Compound	survival
CCOC(=O)c1cccc(NC(=O)[C@@H](c2ccccc2)N2Cc3ccccc3C2=O)c1	58%
COc1ccc(-c2nc3ccccc3o2)cc1NC(=O)c1cccc2c(Cl)cccc12	52%
COc1ccc(Cl)cc1NC(=O)C(C)n1nnc2sc3c(c2c1=O)CCCC3 (configuration not stated)	78%
COc1ccc(NC(=O)c2ccc3c(=O)n4nc(Nc5cccc(Cl)c5C)sc4nc3c2)cc1	67%
Cc1ccc(-c2nc3ccccc3[nH]2)cc1NC(=O)COc1cccc(C)c1C	43%
COc1ccc(N=C2SC(C(=O)Nc3ccccc3)CC(=O)N2C)cc1 (configuration not stated)	91%
CC(=O)c1ccc(Nc2nc3ccccc3nc2-n2nc(C)cc2C)cc1	44% (active)
Cc1nc2nc(SCC(=O)NCc3ccccc3)nn2c(C)c1Cc1ccccc1	8% (active)
O=C(O)c1ccc2nc(-c3cc4cc(Cl)ccc4oc3=O)[nH]c2c1	69%
Cc1ccc(Cl)cc1-n1c(=O)c2sc3ccccc3c2n(CC(=O)NC2CCCC2)c1=O	13% (active)
CCOC(=O)C1CCN(C(=O)Cn2nc(CC)n3c(cc4sccc43)c2=O)CC1	134%
CC(NC(=O)C1CCN(C(=O)c2ccc(-n3ccc4ccccc43)s2)CC1)c1ccccc1 (configuration not stated)	79%
COc1ccc(NC(=O)CC2C(=O)N(c3ccc(C)cc3)C(=O)N2Cc2ccc(C)cc2)cc1 (configuration not stated)	68%
Cc1ccc(Nc2c(-c3ccc(N4CCOCC4)cc3)nc3c(C)cccn23)cc1	56%
CC(=O)N1CCCc2cc(S(=O)(=O)N3CCCC(C(=O)Nc4cc(Cl)ccc4C)C3)ccc21 (configuration not stated)	124%
O=C(CSc1nc2c([nH]c3ccccc32)c(=O)n1-c1ccccc1)Nc1ccccc1F	96%
CCC(CC)C(=O)Nc1nnc(S(=O)(=O)N2CCc3ccccc32)s1	73%
O=C(Nc1cccc(C(F)(F)F)c1)c1cc2nc(-c3ccccc3)cc(C(F)(F)F)n2n1	60%
CC(=O)c1ccc(NC(=O)c2ccc(-c3ccc(Cl)cc3)o2)cc1	92%
CN(C(=O)c1cc2sccc2n1Cc1ccc(F)cc1)C1CCCCC1	88%
CC(C)Oc1ccc(C(=O)N(Cc2ccc(N(C)C)cc2)Cc2ccco2)cc1	59%

Compound	survival
O=C(Nc1cc(-c2ccccc2)sc1C(=O)O)c1cccc(F)c1	38% (active)
COc1ccc(C2Nc3ccccc3-n3c(-c4ccccc4)c4c(=O)n(C)c(=O)n(C)c4c32)cc1 (configuration not stated)	79%
COc1cccc(NC(=O)CC(C)S(=O)(=O)c2ccc3c(c2)NC(=O)CO3)c1 (configuration not stated)	115%
COc1ccc(-c2nc3n(c2NC(C)(C)C)CCN(C(=O)Cc2ccccc2F)C3)cc1	88%
COc1ccc(Br)cc1C(=O)Nc1ccc(-c2nc3ncccc3o2)cc1C	41%
COC(=O)c1ccccc1NC(=O)CSc1nc(-c2ccccc2)cc(C(F)(F)F)n1	25% (active)
Cc1cccc(OCC(=O)Nc2nnc(S(=O)(=O)N3CCCCCC3)s2)c1	48% (active)
Fc1cccc(Cl)c1CNc1n[nH]c(-c2ccco2)n1	76%
Cc1sc(N)nc1-c1cccs1	96%
Cc1ccc(OC(=O)c2cccnc2)cc1	97%
COc1ccc(-c2cn3c(n2)sc2cc(C(=O)NC4CCCCC4)ccc23)cc1	79%
N#Cc1ccccc1NC(=O)C(=O)NCC(c1cccnc1)N1CCc2ccccc21 (configuration not stated)	53%
Cc1cccc(NC(=O)C(NS(=O)(=O)c2cccc3nsnc23)c2ccccc2)c1C (configuration not stated)	95%
O=C(NCCCc1nc2ccccc2n1Cc1ccccc1F)c1ccco1	63%
CCOC(=O)Cc1ccc(NC(=O)N2CCC(CN3CCC(C)CC3)CC2)cc1	81%
CC(=O)Nc1c(C)nn(-c2ccccc2)c1N1CCC(C(=O)NCc2ccccc2Cl)CC1	-2% (active)
Cc1cc(C)c(NC(=O)Cn2c(=O)n(CC(=O)NCc3ccccc3Cl)c(=O)c3sccc32)c(C)c1	171%
CC1=Nc2cc(C(=O)NCCc3ccc(Cl)cc3)ccc2Sc2ccc(C)cc21	56%
O=S(=O)(NCCSc1nnnn1-c1ccccc1)c1ccc(F)cc1	76%
CCN(CC)C(=O)c1sc2c(c1C)c(=O)n(CCc1ccccc1)c(=O)n2Cc1cccc(Cl)c1	102%
